ALOX12 inhib – 12-hLO (ALOX12) enzyme inhibition; P18054; Potency, µM (highest dose often 57.1 µM), for inactives: at the top dose activity change, negative = inhibition, usual class: inhibitors; hit rate 0.12% among 150,000; purified 12-hLO, xylenol orange hydroperoxide absorbance; active means well fitted inhibition curve with a large enough effect; inconclusive means small, poorly fitted or top-dose-only effect; further: potency means the concentration at half of the fitted maximal effect; nearly all actives have a fitted effect of over 55% in size
Target sequence (P18054 whole entry, looked up): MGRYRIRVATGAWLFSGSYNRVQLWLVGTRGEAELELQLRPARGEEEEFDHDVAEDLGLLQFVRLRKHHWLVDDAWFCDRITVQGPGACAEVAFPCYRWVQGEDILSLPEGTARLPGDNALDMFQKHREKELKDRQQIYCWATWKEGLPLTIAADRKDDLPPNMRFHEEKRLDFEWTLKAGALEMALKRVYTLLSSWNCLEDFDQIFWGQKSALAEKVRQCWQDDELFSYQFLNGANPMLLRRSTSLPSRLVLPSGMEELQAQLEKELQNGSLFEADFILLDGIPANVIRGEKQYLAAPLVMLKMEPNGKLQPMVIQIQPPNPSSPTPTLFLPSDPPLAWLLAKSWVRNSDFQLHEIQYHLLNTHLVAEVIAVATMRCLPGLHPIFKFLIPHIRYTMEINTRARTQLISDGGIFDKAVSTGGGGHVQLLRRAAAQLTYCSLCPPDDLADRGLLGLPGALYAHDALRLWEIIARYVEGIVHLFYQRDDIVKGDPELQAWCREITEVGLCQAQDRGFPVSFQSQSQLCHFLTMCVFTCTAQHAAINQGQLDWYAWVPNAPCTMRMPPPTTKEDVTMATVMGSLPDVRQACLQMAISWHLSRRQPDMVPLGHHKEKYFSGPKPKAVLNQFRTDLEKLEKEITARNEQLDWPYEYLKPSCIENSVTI
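Purified human 12hLO (150 nM), preincubated 15 min with compound, then 40 uM arachidonic acid for 30 min, room temperature, Hepes pH 7.0 with 0.01% Triton X-100. Hydroperoxide detected by ferrous iron/xylenol orange; 573/405 nm absorbance ratio gives reaction progress.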
ALDH1A1 block – ALDH1A1 (human) enzyme inhibition; P00352; Potency, µM (highest dose often 75.3 µM), for inactives: at the highest dose activity, negative = inhibition, actives largely listed as inhibitors; hit rate 7.3% among 220,000; Purified ALDH1A1, NADH fluorescence, propionaldehyde substrate;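 further: potency means the concentration at half of the fitted maximal effect; plate controls were no enzyme wells and a reference inhibitor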
LMNA splice mod – modulators of lamin A splicing. AID 1487. HeLa LMNA splicing GFP/RFP minigene ratio, 48 h. Potency, µM (top dose mostly 46.1 µM), for the others: at the top dose ratio change, negative = inhibition, hits mostly inhibitors. hit rate 0.01% among 200,000; active means well fitted inhibition curve with a large enough effect in the signal ratio, with a control signal flat, not every such curve was filed as active; inconclusive means small, poorly fitted or top-dose-only effect, or effect the other way, or a change in a side signal; the % refers to the signal ratio; further: potency means the concentration at half of the fitted maximal effect
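Read-out is the ratio of GFP to DsRed2 object intensity, acquired by 488 nm laser-scanning cytometry on HeLa lamin A-EGFP minigene reporter cells. Compound incubation 48 hrs at 37 °C in Opti-MEM with 2% FBS; DMSO 0.5% final.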
HPGD inh – inhibitors of human 15-hydroxyprostaglandin dehydrogenase (HPGD) | P15428 | purified HPGD, NADH fluorescence kinetic, PGE2 substrate | Potency, µM, without a hit: at the highest dose activity change, negative = inhibition, most hits filed as inhibitors | hit rate 4.3% among 150,000 | AID 894; further: potency means the concentration at half of the fitted maximal effect
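NADH formation kinetics: reaction with 30 uM PGE2 and 1 mM NAD+ (final), 20 nM enzyme, Tris-HCl pH 8 with Tween 20, after 15 min compound preincubation at room temperature. Fluorescence change, last versus first of five reads.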
PNC inhibitor – perinucleolar compartment assembly inhibition | PC3M PTB-GFP, PNC prevalence imaging, 16 h; active compounds read low | activity change (PNC), negative = inhibition, % at 10 µM | hit rate 3.1% among 140,000;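 active means readout at or below -70, meaning at least 70% loss of cells showing the perinucleolar compartment, a nuclear body marking cancer cells; inconclusive means readout between -30 and a set limit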;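 further: plate controls were DMSO wells for no effect and camptothecin positive control wells for full effect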
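PC3M cells stably expressing PTB-GFP, 750–1000 cells/well, treated 16 h at 37 °C with compound (23 nl of library stock), in duplicate. After paraformaldehyde fixation and Hoechst stain, imaged at 20x; PNC prevalence scored by image analysis.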
An asterisk follows results filed as active; ! = repeats disagree; [ ] = another dose, or the depositor's remark. Shown are actives, neighbours in structure and some others; about 10% of the full set was active somewhere. Unless noted, the call rests on the fitted dose curve; in most records, active means well fitted inhibition curve with a large enough effect (not every such curve was filed as active); inconclusive means small, poorly fitted or top-dose-only effect, or another doubt; inactive means no such curve, though single readings can be large or run the other way. Unless noted, on the % scale 0 is the no-effect control and ±100 the full control effect.

Screening O=[N+]([O-])c1ccc(Nc2ccccc2)cc1 returned ALOX12 inhib inconclusive, ALDH1A1 block 13%, LMNA splice mod -21%, HPGD inh inconclusive and PNC inhibitor 10.
For Cc1cc(C)cc(C(=O)OC2C[C@H]3CC[C@@H](C2)N3C)c1 (stereo partly specified) the results were ALOX12 inhib -3%, ALDH1A1 block 6% and HPGD inh -3%.
CS(=O)(=O)O[C@H]1CN2CCC1CC2 was read as ALOX12 inhib -4%[11.4 µM], ALDH1A1 block -1%[13.5 µM] and HPGD inh -1%.
For C[C@H](N)Cc1c[nH]c2ccc(OCc3cccs3)cc12 the results were ALOX12 inhib -5%, ALDH1A1 block -5% and HPGD inh -13%.
CN1CCN(c2ccc(Cl)cc2N)CC1 was read as ALDH1A1 block 10%.
For CN(C)CCCCCCN(C)C the results were ALOX12 inhib 2%, ALDH1A1 block inconclusive and HPGD inh -8%.
For O=C(Cn1c2c(c(-c3ccccc3Cl)cc1=O)CCC2)N1CCC2(CC1)OCCO2 the results were ALOX12 inhib -14%, ALDH1A1 block inconclusive, LMNA splice mod -4%, HPGD inh inconclusive and PNC inhibitor -95*.
Screening NCCP(=O)(O)O returned ALOX12 inhib 0%[11.4 µM], ALDH1A1 block inconclusive and HPGD inh -3%.
For CC(=O)OC1=CC2=CC[C@H]3[C@H]4CCC(=O)[C@@]4(C)CC(=O)[C@]3(S)[C@]2(C)CC1 the results were ALOX12 inhib -6%[11.4 µM], ALDH1A1 block 4.5µM* and HPGD inh -4%.
COc1cc(/C=N/NC(=O)CN2CCCCC2)ccc1OCc1ccccc1 was read as ALOX12 inhib 6%, ALDH1A1 block 22µM*, LMNA splice mod 6%, HPGD inh -23% and PNC inhibitor 7.
Screening CC(C)(C)OOC(=O)c1ccccc1 returned ALOX12 inhib -3%, ALDH1A1 block inconclusive and HPGD inh -9%.
`Cc1nnc(SCc2nc3ccccc3c(=O)n2-c2ccccc2Cl)n1N` gave ALOX12 inhib 1%, ALDH1A1 block 25µM*, LMNA splice mod 8%, HPGD inh -1% and PNC inhibitor inconclusive.
`O=C(c1sc2ccccc2c1Cl)N1CCC2(CC1)OCCO2` gave ALOX12 inhib 2%, ALDH1A1 block 10µM*, LMNA splice mod -15%, HPGD inh 14µM* and PNC inhibitor 5.
Cc1ccc(Cn2ccc(NC(=O)c3cc(-c4ccco4)on3)n2)cc1 was read as ALOX12 inhib -12%, ALDH1A1 block 18µM*, LMNA splice mod 5%, HPGD inh -14% and PNC inhibitor inconclusive.
`O=C1NC(=O)N(Cc2ccccc2)C(=O)/C1=C\C=C\c1ccco1` gave ALDH1A1 block 3.2µM* and LMNA splice mod inconclusive.
Screening CCCc1[nH]nc2c1C1(C(=O)N(CC(N)=O)c3ccccc31)C(C(=O)OC)=C(N)O2 (stereo unspecified) returned ALOX12 inhib 2%, ALDH1A1 block 1%, LMNA splice mod -6%, HPGD inh 0% and PNC inhibitor -91*.
`Cc1ccc(Cl)cc1N1CCN(CCN)CC1` gave ALOX12 inhib 7%, ALDH1A1 block 28µM*, LMNA splice mod -15%, HPGD inh 9% and PNC inhibitor 0.
`CNC[C@H](O)c1ccc(O)c(OC)c1` gave ALOX12 inhib -3%[25.6 µM], ALDH1A1 block 6%[20.9 µM], LMNA splice mod -14% and HPGD inh -1%.
For c1ccc(-c2nc(N3CCOCC3)s[n+]2-c2ccccc2)cc1 the results were ALOX12 inhib 1%, ALDH1A1 block 1.8µM*, LMNA splice mod 3%, HPGD inh 10µM* and PNC inhibitor 64.
For CCN(CC)c1ccc(NC(=O)c2cccc(C)c2)cc1S(=O)(=O)Nc1ccccc1OC the results were ALOX12 inhib 0%, ALDH1A1 block 14µM*, LMNA splice mod inconclusive, HPGD inh 13µM* and PNC inhibitor inconclusive.
Screening O[N+]1=CC=CCC1=S.On1ccccc1=S.[Zn] returned ALOX12 inhib -25%, ALDH1A1 block 2.8µM* and HPGD inh inconclusive.
For ClCC(Cl)CCl the results were ALOX12 inhib -4%, ALDH1A1 block 14% and HPGD inh -5%.
`C=C(C)[C@H]1CN[C@H](C(=O)O)[C@H]1CC(=O)O` gave ALOX12 inhib 0%[0.00818 µM], ALDH1A1 block 20µM*!, LMNA splice mod inconclusive and HPGD inh 16µM*!.
For COc1ccc(Nc2ncc(C(=O)N3CCC4(CC3)OCCO4)c3ccccc23)cc1 the results were ALOX12 inhib 2%, ALDH1A1 block -10%, LMNA splice mod 2%, HPGD inh 22µM* and PNC inhibitor inconclusive.
Screening Cc1cc(OCC(=O)Nc2c(C)n(C)n(-c3ccccc3)c2=O)c2c3c(c(=O)oc2c1)CCC3 returned ALOX12 inhib 0%, ALDH1A1 block 3.2µM*, LMNA splice mod 8%, HPGD inh inconclusive and PNC inhibitor 20.
O=C(C[C@H](c1ccccc1)c1c(O)c2ccccc2oc1=O)c1ccccc1 was read as ALOX12 inhib -4%[11.4 µM], ALDH1A1 block 2%[13.5 µM] and HPGD inh -5%.
Screening COC(=O)C1=C(C)N(Cc2ccco2)C(=O)/C1=C\c1ccc(N(C)C)cc1 returned ALOX12 inhib 12%, ALDH1A1 block inconclusive, LMNA splice mod 2%, HPGD inh -26% and PNC inhibitor 98.
`C1C[C@@H]2CN(CCCN3CCOCC3)[C@@H](C1)O2` gave ALOX12 inhib -4%[11.4 µM], ALDH1A1 block 11%[13.5 µM] and HPGD inh -4%.
For CCOC(=O)c1c(/N=C/c2c(O)n(-c3ccc(F)cc3)c(=S)[nH]c2=O)sc2c1CCCC2 the results were ALOX12 inhib -3%, ALDH1A1 block 18µM*, LMNA splice mod -2%, HPGD inh 0% and PNC inhibitor -11.
Screening Cn1cccc1/C=C1\C(=O)NC(=O)N(Cc2ccco2)C1=O returned ALDH1A1 block inconclusive and LMNA splice mod 3%[46 µM].
For O=c1[nH]c(=O)n(Cc2ccc(F)cc2)c(O)c1C=NCc1cccnc1 the results were ALOX12 inhib -6%, ALDH1A1 block -7%, LMNA splice mod 6%, HPGD inh 16µM* and PNC inhibitor inconclusive.
Cc1ccc(-n2c(C)cc(/C=C3/C(=O)NC(=O)N(C)C3=O)c2C)cc1 was read as ALOX12 inhib -6%, ALDH1A1 block inconclusive, LMNA splice mod 0%, HPGD inh -2% and PNC inhibitor -85*.

Screens: PubChem, National Center for Advancing Translational Sciences (NCATS)
